NPYLR7 agonist: mosquito NPYLR7 agonism | HEK293T NPYLR7/Galpha15, GCaMP6s calcium fluorescence | AID 1259423 | 270,000 tested, 0.15% active | activation, % at 10 µM; in the data active = activation above about 40%;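 note: 0% = vehicle and 100% = reference agonist at the receptor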
hcGAS lum: human cGAS inhibition | Q8N884 | recombinant h-cGAS, ATP depletion, Kinase-Glo luminescence | inhibition, % at 12.5 µM | 290,000 tested, 0.081% active;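 note: 0% = vehicle reaction and 100% = reaction without DNA for no activity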
Target sequence (Q8N884 whole entry, looked up): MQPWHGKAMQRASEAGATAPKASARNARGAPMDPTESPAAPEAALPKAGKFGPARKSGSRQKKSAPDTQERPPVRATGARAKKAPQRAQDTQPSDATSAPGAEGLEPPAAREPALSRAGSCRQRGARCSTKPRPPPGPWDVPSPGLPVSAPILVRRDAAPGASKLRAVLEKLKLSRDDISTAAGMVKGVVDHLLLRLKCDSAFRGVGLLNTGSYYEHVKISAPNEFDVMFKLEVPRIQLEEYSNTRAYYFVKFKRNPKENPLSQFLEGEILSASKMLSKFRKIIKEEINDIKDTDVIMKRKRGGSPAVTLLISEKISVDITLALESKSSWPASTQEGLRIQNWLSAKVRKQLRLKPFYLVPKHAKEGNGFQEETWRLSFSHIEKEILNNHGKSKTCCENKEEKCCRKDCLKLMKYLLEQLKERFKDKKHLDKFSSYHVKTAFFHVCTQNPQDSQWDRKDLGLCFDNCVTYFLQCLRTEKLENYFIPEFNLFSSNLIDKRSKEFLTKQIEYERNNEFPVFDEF
mcGAS inh: mouse cGAS inhibition by luminescence; recombinant cGAS, Kinase-Glo ATP depletion luminescence; Q8C6L5; 160,000 tested, 0.15% active; inhibition, % at 12.5 µM;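 note: 0% = negative control wells and 100% = reference inhibitor with no enzyme activity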
* = called active by the depositor; ! = not confirmed by another sample. In the library only some 0.3% were active in any assay of this set; here they are far more common. Cut-off read from the data, not from the text of the source, unless noted: active = inhibition above about 40%; inactive = the rest.

Screening CCCCS(=O)(=O)N1CCN(C(=O)c2cc(-c3ccc(Cl)cc3)n(-c3cccc(F)c3)c2C)CC1 returned NPYLR7 agonist -5.1, hcGAS lum 3.8 and mcGAS inh 0.0.
COc1ccc(C(=O)N(Cc2ccccc2)C2CCC(NC(=O)C3CCN(C(=O)c4ccccc4Cl)CC3)CC2)cc1 (configuration not stated) was read as NPYLR7 agonist 45.2*, hcGAS lum -4.9 and mcGAS inh -7.1.
`COc1ccc(/C=C2\SC(=S)N(C(C)C(=O)O)C2=O)cc1OC` (configuration not stated) gave NPYLR7 agonist -3.4, hcGAS lum -1.0 and mcGAS inh -7.4.
O=C(Nc1cccc(-c2nnco2)c1)C1CCCCC1 was read as NPYLR7 agonist 85.8* and hcGAS lum -5.6.
`COc1cccc(OC)c1-c1c(-c2ccccc2)ncn1CC1COCCO1` (configuration not stated) gave NPYLR7 agonist 19.6, hcGAS lum -3.8 and mcGAS inh -12.7.
`CN(C)c1ccc(/C=C2/SC(=S)N(CC(=O)O)C2=O)cc1Br` gave NPYLR7 agonist 124.2* and hcGAS lum -0.5.
`COc1cc(C=C(C#N)C(N)=O)cc(OC)c1O` gave NPYLR7 agonist 24.2 and hcGAS lum 8.8.
For CC(C)(C)C(=O)NCCC(=O)OCc1ncc(-c2ccc(F)cc2)o1 the results were NPYLR7 agonist -3.3 and hcGAS lum 3.0.
Screening COc1cc(OC)c(OC)cc1CO returned NPYLR7 agonist 3.8, hcGAS lum -5.4 and mcGAS inh -9.2.
N=C(N)c1ccc(OCCCCCOc2ccc(C(=N)N)cc2)cc1 was read as NPYLR7 agonist 66.4*! and hcGAS lum 4.2.
Screening COc1cc(/C=C2\Oc3c(ccc4c3CN(CC3CCCO3)CO4)C2=O)cc(OC)c1OC (configuration not stated) returned NPYLR7 agonist 74.1*, hcGAS lum 2.0 and mcGAS inh 2.1.
Screening COc1ccc(C(=O)CCC(=O)N2CCC(O)(c3ccc(C)cn3)CC2)cc1 returned NPYLR7 agonist 6.9, hcGAS lum -3.9 and mcGAS inh -14.9.
Screening COC(=O)C(C)Sc1nc2sc3c(c2c(=O)n1C)CCC3 (configuration not stated) returned NPYLR7 agonist 51.1* and hcGAS lum -0.1.
Screening N#Cc1cc(C(=O)c2cc(Br)ccc2O)cn(-c2ccccc2Cl)c1=O returned NPYLR7 agonist 42.2 and hcGAS lum -5.1.
`Cc1cc(Cl)ccc1NC(=O)c1nc(C)n2c1CCCC2` gave NPYLR7 agonist -4.4 and hcGAS lum 2.5.
Cc1cc(O)c(CN2CCN(CCO)CC2)c2c1C(=O)/C(=C/c1ccc(F)cc1)O2 was read as NPYLR7 agonist 14.7, hcGAS lum -6.6 and mcGAS inh -7.4.
`CN(Cc1ccc(CN)cc1)C(=O)OC(C)(C)C` gave NPYLR7 agonist 2.1 and hcGAS lum -8.5.
Screening CC(NCC1CCC1)c1ccccc1 (configuration not stated) returned NPYLR7 agonist -7.2 and hcGAS lum -2.5.
For Cc1ccnc(SCc2cc(=O)c(OC(=O)COc3ccc(F)cc3)co2)n1 the results were NPYLR7 agonist -15.8, hcGAS lum 1.3 and mcGAS inh -1.4.
Screening CCOC(=O)c1sc(NC(=O)CSc2nnc(C)s2)c(C(=O)OCC)c1C returned NPYLR7 agonist -3.8, hcGAS lum -4.3 and mcGAS inh 61.3*.
`C=C(C)Cn1c(SCC(=O)N/N=C\c2ccc(C(C)C)cc2)nnc1-c1ccc(Br)cc1` gave NPYLR7 agonist -2.7 and hcGAS lum -2.5.
N=C(N)c1ccc(OCCCCCOc2ccc(C(N)=O)cc2)cc1 was read as NPYLR7 agonist 5.0, hcGAS lum -6.0 and mcGAS inh 0.0.
Screening C=CCN1C=CC(=CC=C(C#N)C#N)C=C1 returned NPYLR7 agonist 71.9* and hcGAS lum -3.6.
Screening COCCN(CC(=O)N(CCc1c[nH]c2ccccc12)Cc1ccc(C(F)(F)F)cc1)S(=O)(=O)c1ccc(Cl)c([N+](=O)[O-])c1 returned hcGAS lum -3.0 and mcGAS inh -4.2.
COc1ccccc1-c1cc(C(=O)NCCN2CCOCC2)n2nc(-c3ccc(Cl)cc3)cc2n1 was read as NPYLR7 agonist 20.7, hcGAS lum -2.7 and mcGAS inh -7.5.
Screening COc1ccccc1CCNC(=O)c1ccc(Cn2c(C)nc3ccccc32)o1 returned NPYLR7 agonist 64.2* and hcGAS lum -2.8.
`O=C(c1ccc(Cl)cc1)N(CCN1CCOCC1)Cc1c(-c2ccccc2)noc1N1CCCC1` gave NPYLR7 agonist 9.4, hcGAS lum -3.4 and mcGAS inh -5.6.
Screening Cc1cc(C(=O)N2CCCC(C(=O)c3ccc(Cl)cc3C)C2)nc(C)n1 (configuration not stated) returned NPYLR7 agonist 17.7, hcGAS lum -10.3 and mcGAS inh -10.4.
For COCc1cc(C)nc(OCC(=O)N/N=C\c2cc(Br)cc(I)c2O)c1C#N the results were NPYLR7 agonist -0.4, hcGAS lum -1.5 and mcGAS inh 0.7.
Screening O[C@@H]1CN(Cc2ccncc2Cl)CC[C@H]1c1ccc2c(c1)OCO2 returned NPYLR7 agonist 48.6* and hcGAS lum -3.5.
Screening CCn1cnnc1CNc1cc(Cl)nc(N)n1 returned NPYLR7 agonist -0.1 and hcGAS lum -6.9.
For CC(=O)Nc1c(-c2cc(C)cc(C)c2)nc2cc(C)ccn12 the results were NPYLR7 agonist -3.8, hcGAS lum -0.3 and mcGAS inh 0.8.
Cc1cccc2sc(N3C(=O)C4C5C=CC(C5)C4C3=O)nc12 (configuration not stated) was read as NPYLR7 agonist -11.4, hcGAS lum -5.7 and mcGAS inh -5.5.
`Cc1cc(C)nc(SCc2cc(=O)c(OC(=O)Cc3ccc(F)cc3)co2)n1` gave NPYLR7 agonist -15.7, hcGAS lum 4.9 and mcGAS inh 81.6*.
`CN1C(=CC=C(C#N)C#N)C=Cc2ccccc21` gave NPYLR7 agonist -5.6 and hcGAS lum 9.6.
For COCCN(C(=O)Nc1ccccc1F)C1CCC2(CC1)C(=O)N(C)CCc1ccccc12 (configuration not stated) the results were NPYLR7 agonist 18.8 and hcGAS lum -6.6.
For O=C(O)c1ccc(C2Nc3c(F)cc(F)cc3C3C=CCC32)cc1 (configuration not stated) the results were NPYLR7 agonist 18.1 and hcGAS lum 5.8.
For Cc1ccc(CN(CCc2c[nH]c3ccccc23)C(=O)CN(C(=O)COCc2ccccc2)C(C)C)cc1 the results were NPYLR7 agonist 9.6, hcGAS lum 1.2 and mcGAS inh -2.1.
Screening O=C(O)c1c[nH]c2cc(C(F)(F)F)ccc2c1=O returned NPYLR7 agonist -0.4, hcGAS lum -4.8 and mcGAS inh -3.2.
`COc1ccc(Cl)cc1C1=N/C(=C/c2cccc3ccccc23)C(=O)O1` gave NPYLR7 agonist 3.8, hcGAS lum 5.5 and mcGAS inh -3.0.

Source: PubChem BioAssay (Fisher Drug Discovery Resource Center)
